Experimental data from PubChem BioAssay AID1814 (Broad Institute, 2009).
Among all 300,000 compounds or so, about 22,000 (7.3%) were called active. Not shown: some 2% with an inconclusive outcome. Rule as the data show it: active = activity score below about -60%; inconclusive = mostly about -28% to -61%; inactive = positive scores. The sample as a whole holds a higher share of actives than the screen did.

Test: Activators via SNCA 5'UTR binding, MLPCN (AID 1814)
Conditions: alpha-synuclein 5'UTR reporter, activators screen; active compounds read low; tested at 7.5 µM

Activity score, inactive:
CCn1nc(C)c(NC(=O)/C=C/c2ccc(OC)c(COc3ccc(Br)cc3)c2)c1C 61.8%
O=[N+]([O-])/C=C/c1ccc2c(ccn2Cc2ccccc2)c1 84.5%
CC[C@]1(O)CC2CN(CCc3c([nH]c4ccccc34)[C@@](C(=O)OC)(c3cc4c(cc3OC)N(C=O)[C@H]3[C@@](O)(C(=O)OC)[C@H](OC(C)=O)[C@]5(CC)C=CCN6CC[C@]43[C@@H]65)C2)C1 (some centres not stated) 102%
COC(=O)c1sc(NC(=O)c2ccc(OC)cc2OC)nc1C 101%
CCc1ccc2c(c1)C1(NN=C(c3ccccc3)S1)C(=O)N2 (configuration not stated) 71.7%
Clc1ccc(-c2cc(-c3ccccn3)on2)c(Cl)c1 108%

Activity score, active:
CC(=O)Nc1ccc(/C=C/C(=O)c2ccccc2)cc1 -201%
COc1cc(Cl)ccc1OCc1cc(C(=O)N2CC[C@@H]3CCCC[C@H]3C2)no1 -69%
Nc1nc(-c2sc3nc4c(cc3c2N)CCCC4)nc(N2CCOCC2)n1 -113%
COc1ccc(NC(=O)c2sccc2SCC#N)cc1 -77.3%
COc1cc(NC(=S)N2CCCC(C)C2)c(OC)cc1Cl (configuration not stated) -79%
Cc1ccc(OC(=O)c2c(C)nn(-c3ccccc3)c2C)cc1 -131%
Cc1cc(C)c2nc3nc(C)cc(C)c3c(N)c2c1 -190%
COc1ccc(N2CCN(C(=O)c3cccs3)CC2)cc1 -69.4%
C/C(=C\C(=O)c1cccnc1)Nc1ccc(C)c(C)c1 -88.7%
COC(=O)c1sccc1NC(=S)Nc1ccc(C)cc1 -77.8%
CCOc1ccc(N/C=C/C(=O)c2cc(OC)c(OC)c(OC)c2)cc1 -117%
CC(C)c1ccc(C(=O)NCCCc2ccccc2)cc1 -150%
Fc1cc(F)c2nc(Nc3nc4c(F)cccc4s3)sc2c1 -218%
COc1cccc(OCC(=O)Nc2ccccc2C(N)=O)c1 -126%
Cc1cccc2nc(CNc3ccc(F)cc3)cn12 -64.9%
Cc1ccc(O)c(CNc2nc3ccccc3[nH]2)c1 -69.9%
O=C(Cn1c(=S)nc2ccccn21)N1CCc2ccccc2C1 -96.2%
CCc1ccccc1NC(=O)c1cc(-c2ccc3c(c2)OCO3)on1 -145%
Cc1cc2nc(SCCN3CCOCC3)[nH]c2cc1C -115%
O=C(/C=C/c1cnc2ccccc2n1)NC1CCCCCC1 -94.3%
c1cnc(Nc2nc(-c3ccc4ccccc4c3)cs2)nc1 -125%
O=C(N/N=C/C=C/c1ccco1)c1cccs1 -86.4%
COc1ccc(/C=N/Nc2ncnc3sc4c(c23)CCCC4)cc1O -197%
O=S(=O)(Nc1ccc2nc(-c3ccco3)[nH]c2c1)c1ccccc1 -181%
Cc1ccc(-c2csc(NC(=O)C3=COCCO3)n2)cc1C -176%
CC(=O)Nc1cccc(C(=O)OCC(=O)NCc2cc(C)c(O)c(C)c2)c1 -62.5%
CC(C)(C)c1ccc(/C=C/C(=O)Nc2ncccn2)cc1 -155%
Fc1cccc(Cl)c1CSc1ccc(-c2ccco2)nn1 -172%
O=C(Nc1ccccc1F)c1ccc2c(c1)OCO2 -199%
O=C(CC1CCCCC1)NCc1ccc(F)cc1 -72.4%
Cc1ccc(OCCCC(=O)N2CCOCC2)c(C)c1 -75.1%
CC(C)c1ccc(NC(=O)NC2CCCCC2)cc1 -244%
CC(C)CC(=O)N/C(N)=N/c1nc2ccccc2s1 -93.4%
Cc1ccc(OCc2nc3ccccc3n2C)cc1 -109%
Cc1ccc(N2C(=O)S/C(=C/c3cn(C)c4ccccc34)C2=O)cc1 -177%
O=C(Nc1cccc(O)c1)c1ccc(C(=O)c2ccccc2)o1 -120%
CCc1nonc1NC(=O)c1oc2ccc(Cl)cc2c1C -90.7%
Cc1ccc(-c2nn(-c3cccc(F)c3)cc2CNCCc2ccncc2)o1 -74%
CCC(CC)c1nnc(NC(=O)/C=C/c2ccco2)s1 -153%
Cc1sc(NC(=O)c2ccc3ncsc3c2)c(C(N)=O)c1C -130%
O=C(Cn1cc(C(=O)c2cccs2)c2ccccc21)NCc1cccs1 -69.5%
COc1cccc2[nH]c(C(=O)NCCc3ccccc3)cc12 -162%
CCN(CC)S(=O)(=O)c1cc(C(=O)Nc2ccccn2)ccc1C -79.9%
Cc1cccc(CSc2ccc(-c3cccs3)nn2)c1 -110%
COC(=O)c1sc(NC(=S)NC(=O)c2ccc(C)cc2)nc1C -102%
COc1ccc(-c2nc3cc([N+](=O)[O-])ccc3o2)cc1OC -65.4%
Cc1ccc(-n2nc3cc(Cl)c(NC(=O)c4ccco4)cc3n2)cc1 -179%
Cc1cccc(C(=O)Nc2ccc(Oc3cnccn3)cc2)c1 -86.6%
COc1ccc(C(=O)Cc2cnn(-c3ccccc3)c2)c(O)c1 -147%
Cc1noc(C)c1/C=N/Nc1ccc2ccccc2n1 -146%
CC(C)(C)c1ccc(/C=C2\SC(=O)N=C2N)cc1 -78.7%
COc1ccc(-c2noc(-c3cccc(OC)c3OC)n2)cc1OC -193%
COc1ccc2[nH]c3c(=O)n(Cc4ccco4)cnc3c2c1 -65.2%
Cc1ccc(Cl)c(OCC(=O)N2CCc3ccccc3C2)c1 -117%
CCCOc1ccc(-c2nc(N)n[nH]2)cc1 -93.7%
CSCCC(NC(=O)c1ccco1)C(=O)Nc1cc(C)ccn1 (configuration not stated) -130%
Cc1cc2nc(-c3ccc(NC(=O)c4cccnc4)cc3)oc2cc1C -164%
O=C(NCCNc1ccccc1[N+](=O)[O-])c1ccccc1F -168%
CC1CCC(NC(=O)c2ccc(N3CCCC3=O)cc2)CC1 (configuration not stated) -64.3%
CCOc1ccc(NC(=O)Nc2cc(C)on2)cc1 -128%
Cc1ccc(Oc2cnn(-c3ccccc3)c(=O)c2Br)cc1 -78.5%
COc1ccc(C2=NN(C(C)=O)C(c3ccccc3)C2)cc1 (configuration not stated) -63.9%
O=C1c2ccccc2NC(c2ccc(-c3cccc(Cl)c3)o2)N1O (configuration not stated) -145%
Cc1cccc(NC(=S)Nc2ccc(Cl)c(Cl)c2)c1 -115%
COc1ccc(/C(N)=N/OC(=O)Cc2ccccc2)cc1 -125%
O=c1c(-c2cccc(Cl)c2)c[nH]n1-c1ccccc1 -74.9%
C/C(=N/Nc1nc(-c2ccccc2)c(CC(=O)O)s1)c1ccccc1 -168%
Cc1nc(C)c(-c2csc(NCCc3ccccc3)n2)s1 -84.7%
O=C(Nc1ccc2c(c1)OCCO2)c1cnccn1 -68.9%
O=C(Cc1ccc(F)cc1)N/N=C/c1ccc2c(c1)OCO2 -93.4%
COC(=O)CCNc1ccc2c(c1)OCCO2 -62.2%
COc1ccccc1NC(=O)c1ccc(C)s1 -227%
Nc1nnc(SCC(=O)Nc2ccc3nc(SCC(=O)Nc4ccccc4)sc3c2)s1 -107%
COc1ccc(Nc2ncnc3sc(C)cc23)cc1 -159%
C/C(=N\NC(=O)c1ccc(C)cc1)C1C(=O)c2ccccc2C1=O -78.5%
CCC(C)NC(=O)CCCc1ccccc1 (configuration not stated) -63.7%
c1ccc(-c2csc(N3CCc4ccccc4C3)n2)cc1 -117%
CC(C)c1ccc(NC(=S)NC2CC3C=CC2C3)cc1 (configuration not stated) -134%
COc1cc(/C=N/Nc2nc3ccccc3s2)ccc1O -82.9%
O=C(Nc1ccc(F)cc1)c1cc2c(s1)CCCC2 -165%
Cc1ccc(O)c(NC(=O)c2cc(-c3ccco3)on2)c1 -184%
Cc1cccc(N2Cc3ccccc3C2=NC(=O)c2ccc(Cl)nc2)c1 -115%
COc1cc2ccccc2cc1C(=O)Nc1ccccc1C -118%
O=C(/C=C/c1ccc([N+](=O)[O-])o1)NNC(=O)c1ccc(F)cc1 -94.3%
Clc1ccccc1SCc1nc2ccccc2[nH]1 -90.6%
COc1ccc(CNC(=O)c2ccc3oc(C(C)C)nc3c2)cc1 -118%
CSc1ccccc1-c1nnc(-c2ccc(Cl)cc2)o1 -146%
CCc1nnc(NC(=O)/C=C/c2ccc(C)o2)s1 -74.1%
O=C(Nc1ccccc1)c1ccc(NC(=O)c2cccs2)cc1 -107%
O=[N+]([O-])c1ccc2c(c1)Nc1nc3ccccc3nc1N2 -94.2%
O=C(Nc1cccc(Br)c1)c1ccc2snnc2c1 -93%
O=C(Nc1cccc([N+](=O)[O-])c1)N1CCc2ccccc2C1 -99.5%
O=C(Nc1nc2ccc([N+](=O)[O-])cc2s1)c1ccncc1 -104%
COc1ccc(Nc2nnc(C)c3ccccc23)cc1 -67.1%
CNC(C)C#Cc1ccc2sc3cc(OC)c(OC)cc3c(=O)c2c1 (configuration not stated) -277%
O=C(/C=C/c1ccco1)Nc1cccc(-c2nc3ccccc3[nH]2)c1 -143%
CCCCOc1ccc(CSC(=N)N)cc1[N+](=O)[O-] -91.9%
O=C(Nc1ccccc1)c1ccc2nsnc2c1 -119%
CSc1ccccc1NC(=O)c1cc(C2CC2)on1 -116%
O=C(/C=C/c1ccc(N2CCOCC2)cc1)c1ccccc1 -152%
CCc1c(C)c2ccc(OC3CCCCC3=O)cc2oc1=O (configuration not stated) -133%
